# Hedgehog inh = blocks Sonic Hedgehog signaling. Shh-LIGHT2 Gli-luciferase reporter, 30 h. inhibition, % (test concentration not listed). actives 2.1% (n = 22,000);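 active = mean inhibition across valid replicates above about 65%, limit read from the data; inconclusive = mean under the limit, yet half or more replicates past it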;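 note: pathway switched on by Shh-conditioned medium diluted 1 in 25 in low serum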
# NOMO-1 viab = STK33 inhibitor candidate reducing NOMO-1 cell viability; inhibition, % (no concentration beside the values); actives 7.5% (n = 37,000); NOMO-1 AML viability, CellTiter-Glo luminescence, 72 h; in the data active = inhibition above about 80%; inconclusive = no clear call, values can overlap the other calls
# MITF inhib = inhibitors of MITF. actives 0.28% (n = 37,000). inhibition, % (no concentration beside the values). TRPM1 promoter luciferase, luminescence, 24 h; in the data active = inhibition above about 85%; inconclusive = no clear call, values can overlap the other calls; inactive = below about 68%;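 note: human melanocyte line stably carrying TRPM1 promoter luciferase reporter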
# PD-1 reverse act = activators reversing PD-1 mediated T-cell inhibition; activation, % (no concentration beside the values); primary human CD4 T cells, PD-L1 beads, CellTiter-Glo 96 h; 29,000 tested, under 10 active; call rule not given here;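 note: 0% = median vehicle wells and 100% = positive control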
# * = called active by the depositor; ? = inconclusive; / = not tested or not shown. Most compounds without a hit are left out; they make up all but 7.8% or so of the library.
SMILES,Hedgehog inh,NOMO-1 viab,MITF inhib,PD-1 reverse act
C[C@H]1CN([C@@H](C)CO)C(=O)Cc2cc(NS(=O)(=O)c3ccc(Cl)cc3)ccc2O[C@@H]1CN(C)CC1CC1,5,9,-12,/
COc1ccc(CN(C)C[C@@H]2Oc3ccc(NC(=O)Nc4cccc5ccccc45)cc3C(=O)N([C@@H](C)CO)C[C@@H]2C)cc1,/,34,15,-1
Cc1oc2c(c1C(=O)N1CCC(C)CC1)C(=O)c1ccccc1C2=O,59,113*,85*,-6
C[C@H](CO)N1C[C@H](C)[C@H](CN(C)S(=O)(=O)c2cccs2)Oc2c(NC(=O)c3ccc(-c4nccs4)cc3)cccc2C1=O,92*,58,45,-3
O=C(C1CC(=O)N(c2ccccc2)C1)N(Cc1ccccc1)Cc1ccccc1 (configuration not stated),/,44,8,-1
COc1ccc(C(C)C)cc1S(=O)(=O)n1nnc2ccccc21,/,-2,-6,0
C[C@H]1CN([C@@H](C)CO)C(=O)c2cc(NC(=O)Nc3ccc(C(F)(F)F)cc3)ccc2O[C@@H]1CN(C)CC1CCCCC1,-1,59,-3,0
CCOc1ccc2c(c1)sc(=NC(=O)c1ccc(S(=O)(=O)N3CCCCC3C)cc1)n2CC (configuration not stated),-23,31,15,3
CCOC(=O)CSc1nnc2c(n1)[nH]c1ccccc12,/,111*,2,/
COC(=O)C1=C(C)NC2=C(C(=O)c3ccccc32)C1c1cc(Cl)c(OCc2ccc([N+](=O)[O-])cc2)c(OC)c1 (configuration not stated),/,34,44,2
N#Cc1c(C(F)(F)F)cc(-c2cccs2)nc1S/C=C/C(=O)c1ccccc1,-26,116*,5,-3
C[C@@H]1CN([C@@H](C)CO)C(=O)c2cc(NC(=O)C3CC3)ccc2O[C@@H]1CN(C)Cc1ccc(C(=O)Nc2ccccc2N)cc1,/,105*,-12,-2
Cc1nnc(SCC(=O)Nc2cccc(C(F)(F)F)c2)s1,/,8,-16,4
O=C(Nc1ccc(-c2nc3cc(NC(=O)C4CCCCC4)ccc3o2)cc1)C1CCCCC1,33,99*,5,0
O=S(=O)(Nc1cccc(C(F)(F)F)c1)c1ccccc1,12,22,13,0
COc1ccccc1NC(=O)C(Cc1ccccc1)N1C(=O)C2C3c4ccccc4C(c4ccccc43)C2C1=O (configuration not stated),/,92*,-2,0
N#C/C(=C\c1ccc(O)c(O)c1)C(=O)Nc1ccccc1,1,?,-4,-4
Cc1cc(C(=O)Nc2cccc3c2O[C@@H](CN(C)Cc2ccccc2)[C@@H](C)CN([C@H](C)CO)C3=O)n(C)n1,0,9,-8,0
CC(Oc1ccccc1-c1ccccc1)c1n[nH]c(=S)n1-c1ccccc1 (configuration not stated),69*,11,11,0
CC(=O)O[C@@H]1C=C[C@@]2(C)C(C[C@@H](OC(C)=O)[C@@]3(C)C4=CC(=O)O[C@@H](c5ccoc5)[C@]4(C)CCC23)C1(C)C (some centres not stated),6,106*,91*,/
CC(=O)NC1CCCCc2sccc21 (configuration not stated),/,-5,0,0
C=C[C@@]12COC(=O)C(=C)[C@@H]1[C@@H](O)[C@H](C(=C)C(=O)OC)[C@@H](O)C2,8,83*,-22,-10
Cc1cc(C(=O)Nc2cccc3c2O[C@H](CN(C)Cc2ccc(Oc4ccccc4)cc2)[C@@H](C)CN([C@H](C)CO)C3=O)n(C)n1,?,111*,54,-5
C[C@@H]1CN([C@H](C)CO)C(=O)Cc2cc(NC(=O)C3CC3)ccc2O[C@H]1CN(C)Cc1ccc(C(=O)Nc2ccccc2N)cc1,/,45,-12,-4
C[C@@H]1CN([C@@H](C)CO)C(=O)c2cccc(NS(=O)(=O)c3ccc(F)cc3)c2O[C@@H]1CN(C)Cc1ccc(-c2ccccc2)cc1,6,84*,-2,-1
SMILES,Hedgehog inh,NOMO-1 viab,MITF inhib,PD-1 reverse act
C[C@H]1CN([C@@H](C)CO)C(=O)c2cc(NC(=O)C3CC3)ccc2O[C@H]1CN(C)Cc1ccc(C(=O)Nc2ccccc2N)cc1,/,106*,-15,0
C[C@@H]1CN([C@@H](C)CO)C(=O)c2cccc(NC(=O)Nc3ccc4c(c3)OCO4)c2O[C@@H]1CN(C)CC1CCCCC1,-64,15,-36,0
Cc1cccc(N(CC(=O)O)S(C)(=O)=O)c1C,/,11,-9,/
CCc1nc2n[nH]c(N)c2c2c1COC(C)(C)C2,-34,-5,-11,-1
C[C@@H]1CN([C@@H](C)CO)C(=O)c2cccc(NC(=O)c3nc4ccccc4s3)c2O[C@@H]1CN(C)CC1CCCCC1,-33,117*,-16,-12
C[C@H]1CN([C@@H](C)CO)C(=O)c2cc(NS(=O)(=O)c3ccc(Cl)cc3)ccc2O[C@H]1CN(C)Cc1ccc(C(=O)Nc2ccccc2N)cc1,/,111*,21,-1
Cc1ccc(S(=O)(=O)Nc2ccc3c(c2)C(=O)N([C@H](C)CO)C[C@H](C)[C@H](CN(C)S(=O)(=O)c2ccc(C)cc2)OCCCC[C@@H](C)O3)cc1,/,95*,32,-2
CCCCCC(=O)O[C@]1(C(C)=O)CCC2C3CCC4=CC(=O)CC[C@]4(C)C3CC[C@@]21C (some centres not stated),96*,110*,13,/
COc1ccc(OC)c(NC(=O)COc2ccc3c(=O)c(Oc4ccccc4Br)coc3c2)c1,/,37,95*,-4
COc1ccc(C2C(=O)c3cc(OC)c(OC)cc3C2c2ccccc2)cc1OC (configuration not stated),10,30,-7,0
N#CC1=C(SCC(=O)c2ccc(F)cc2)NC2(CCCC2)C(C#N)C1=O (configuration not stated),26,41,15,-1
COc1ccc(NC(=O)Nc2cccc3c2O[C@H](CN(C)S(=O)(=O)c2ccc(C)cc2)[C@H](C)CN([C@H](C)CO)C3=O)cc1,15,25,-29,0
C[C@H](CO)N1C[C@H](C)[C@@H](CN(C)Cc2ccc(C(F)(F)F)cc2)Oc2c(NC(=O)c3ccc(-c4nccs4)cc3)cccc2C1=O,?,115*,67,-6
COC(=O)c1ccc(Cl)c(NC(=O)CN(c2cccc(Cl)c2)S(C)(=O)=O)c1,/,129*,25,2
O=C(CSCc1cccc2ccccc12)Nc1ccc(C(F)(F)F)cc1,20,31,24,0
CCOC(=O)CSc1nc(Nc2ccc(OC)cc2)c2cnc(N(CC)CC)nc2n1,27,120*,8,-5
C=C(C(=O)O[C@H]1C/C(C)=C\CC/C(CO)=C\[C@H]2OC(=O)C(=C)[C@H]12)C(O)CO (some centres not stated),18,19,-33,-3
CO[C@H]1O[C@H](COC(=O)c2ccccc2)[C@@H](O)[C@H](O)[C@H]1OC(=O)c1ccccc1,-12,-12,-7,0

# Compound activity: PubChem BioAssay, Broad Institute
